Test results published in PubChem BioAssay (NCATS).
Several values for one entry are separate records, joined by “and”; a condition that tells them apart may be missing. Equal values may be shown once. Results filed as inconclusive are left out. Where a call stands in place of a potency, no number is given. Activity calls are given as the source filed them. Calls follow the shape of the dose curve; as a rule, active = well fitted curve in the direction sought with a large enough effect; inconclusive = small, poorly fitted or top-dose-only effect, or another doubt; inactive = no such curve, though single readings can be large; an effect the other way counts as inactive or inconclusive.

Legend:
[1] = target: M-phase phosphoprotein 8 (Homo sapiens) (UniProt Q99549); assay: qHTS Validation Assay for Inhibitors for MPP8 Chromodomain Interactions with Methylated Histone Tails (AID 488949); details: AlphaScreen MPP8 binding to H3K9me3 peptide; series mostly up to 57.1 µM; also: nearly all actives have a fitted effect of over 55% in size; also: potency is read from the fitted curve at half-maximal effect
Sequence of M-phase phosphoprotein 8 (Homo sapiens) (Q99549 whole entry, looked up): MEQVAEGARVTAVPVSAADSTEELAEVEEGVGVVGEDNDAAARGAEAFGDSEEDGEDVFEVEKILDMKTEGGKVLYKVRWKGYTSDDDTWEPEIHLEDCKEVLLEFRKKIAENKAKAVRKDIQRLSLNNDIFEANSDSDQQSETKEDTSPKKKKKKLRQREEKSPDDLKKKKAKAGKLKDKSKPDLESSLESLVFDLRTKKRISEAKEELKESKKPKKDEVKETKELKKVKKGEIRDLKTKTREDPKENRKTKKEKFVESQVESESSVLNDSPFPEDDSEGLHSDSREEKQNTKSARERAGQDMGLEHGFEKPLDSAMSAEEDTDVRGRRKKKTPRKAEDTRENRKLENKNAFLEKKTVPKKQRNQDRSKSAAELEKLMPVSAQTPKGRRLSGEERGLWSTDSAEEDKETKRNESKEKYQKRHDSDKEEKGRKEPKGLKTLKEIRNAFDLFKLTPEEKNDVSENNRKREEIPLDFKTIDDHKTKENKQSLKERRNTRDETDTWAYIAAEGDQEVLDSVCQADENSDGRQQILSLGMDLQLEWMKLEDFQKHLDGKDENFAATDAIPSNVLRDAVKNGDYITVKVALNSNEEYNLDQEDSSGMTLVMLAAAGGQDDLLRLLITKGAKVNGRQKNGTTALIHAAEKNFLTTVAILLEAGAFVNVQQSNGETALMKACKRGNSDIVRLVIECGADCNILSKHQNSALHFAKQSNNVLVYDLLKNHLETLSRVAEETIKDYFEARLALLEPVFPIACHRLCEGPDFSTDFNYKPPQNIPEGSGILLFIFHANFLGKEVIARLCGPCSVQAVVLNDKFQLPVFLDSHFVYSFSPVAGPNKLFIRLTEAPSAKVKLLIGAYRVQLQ
Outline: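 50 nM MPP8 + 50 nM b-H3K9me3 peptide, PBS pH 7.4/0.01% Tween-20, 30 min RT; + cpd 30 min RT; + AlphaScreen donor/Ni-chelate acceptor beads 10 ug/mL final, 30 min dark; luminescence read.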

[2] = target: Chromobox protein homolog 1 (Homo sapiens) (UniProt P83916); assay: qHTS Validation Assay for Inhibitors of HP1-beta Chromodomain Interactions with Methylated Histone Tails (AID 488953); details: HP1-beta chromodomain / methylated histone peptide binding assay; series mostly up to 114 µM; also: nearly all actives have a fitted effect of over 50% in size; also: potency is read from the fitted curve at half-maximal effect
Sequence of Chromobox protein homolog 1 (Homo sapiens) (P83916 whole entry, looked up): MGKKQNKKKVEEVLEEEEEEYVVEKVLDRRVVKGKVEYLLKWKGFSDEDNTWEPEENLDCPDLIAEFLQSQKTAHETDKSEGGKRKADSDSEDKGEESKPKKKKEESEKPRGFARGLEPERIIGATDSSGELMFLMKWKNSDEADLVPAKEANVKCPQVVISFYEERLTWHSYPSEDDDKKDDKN
Outline: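 HP1-beta (50 nM) was preincubated 30 min at room temperature with biotinylated H3(1-18)K9me3 peptide (50 nM) in PBS pH 7.4, 0.01% Tween-20, then with compounds 30 min. AlphaScreen signal was read after streptavidin donor/nickel chelate acceptor beads (10 ug/mL final).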

[3] = target: Methanococcus maripaludis chaperonin (MmCpn) (UniProt Q6LX38); assay: High-Throughput Screening for Modulators of Cytosolic Chaperonin Activity: MmCpn Primary Screen (AID 488978); details: Purified MmCpn ATPase activity, ADP HTRF detection, 10 min; series mostly up to 76.9 µM;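 also: 50 nM MmCpn enzyme hydrolysing 30 µM ATP at 37 °C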
Sequence of Methanococcus maripaludis chaperonin (MmCpn) (Q6LX38 1-543): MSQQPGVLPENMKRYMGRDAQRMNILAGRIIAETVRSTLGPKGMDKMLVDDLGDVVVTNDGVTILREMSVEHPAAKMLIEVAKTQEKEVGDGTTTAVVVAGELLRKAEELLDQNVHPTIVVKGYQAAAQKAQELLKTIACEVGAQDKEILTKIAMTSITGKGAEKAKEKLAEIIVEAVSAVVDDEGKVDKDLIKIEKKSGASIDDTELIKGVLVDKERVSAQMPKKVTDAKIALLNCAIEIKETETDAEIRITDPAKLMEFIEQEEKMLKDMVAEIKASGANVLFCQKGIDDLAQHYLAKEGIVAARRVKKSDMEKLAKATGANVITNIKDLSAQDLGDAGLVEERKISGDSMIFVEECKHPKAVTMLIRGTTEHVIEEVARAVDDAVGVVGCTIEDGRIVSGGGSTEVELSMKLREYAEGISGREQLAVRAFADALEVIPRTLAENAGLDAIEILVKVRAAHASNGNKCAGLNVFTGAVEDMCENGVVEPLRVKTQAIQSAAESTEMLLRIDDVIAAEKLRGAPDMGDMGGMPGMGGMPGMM
Outline: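 Steps: chaperonin 50 nM final; add compound, 5 min RT; start with ATP, 30 uM final; hold 10 min at 37C; add ADP Transcreener HTRF reagent, 5 min; read ex 320, em 590 and 665 nm.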

[4] = target: Transient receptor potential cation channel subfamily V member 1 (Homo sapiens) (UniProt Q8NER1); assay: HTS Assay for Compounds that Act as Enhancers of the Vanilloid Receptor 1 (AID 488979); details: TRPV1-expressing cells, enhancer of channel activity, stimulated with capsaicin at EC20; series mostly up to 41.7 µM
Sequence of Transient receptor potential cation channel subfamily V member 1 (Homo sapiens) (Q8NER1 whole entry, looked up): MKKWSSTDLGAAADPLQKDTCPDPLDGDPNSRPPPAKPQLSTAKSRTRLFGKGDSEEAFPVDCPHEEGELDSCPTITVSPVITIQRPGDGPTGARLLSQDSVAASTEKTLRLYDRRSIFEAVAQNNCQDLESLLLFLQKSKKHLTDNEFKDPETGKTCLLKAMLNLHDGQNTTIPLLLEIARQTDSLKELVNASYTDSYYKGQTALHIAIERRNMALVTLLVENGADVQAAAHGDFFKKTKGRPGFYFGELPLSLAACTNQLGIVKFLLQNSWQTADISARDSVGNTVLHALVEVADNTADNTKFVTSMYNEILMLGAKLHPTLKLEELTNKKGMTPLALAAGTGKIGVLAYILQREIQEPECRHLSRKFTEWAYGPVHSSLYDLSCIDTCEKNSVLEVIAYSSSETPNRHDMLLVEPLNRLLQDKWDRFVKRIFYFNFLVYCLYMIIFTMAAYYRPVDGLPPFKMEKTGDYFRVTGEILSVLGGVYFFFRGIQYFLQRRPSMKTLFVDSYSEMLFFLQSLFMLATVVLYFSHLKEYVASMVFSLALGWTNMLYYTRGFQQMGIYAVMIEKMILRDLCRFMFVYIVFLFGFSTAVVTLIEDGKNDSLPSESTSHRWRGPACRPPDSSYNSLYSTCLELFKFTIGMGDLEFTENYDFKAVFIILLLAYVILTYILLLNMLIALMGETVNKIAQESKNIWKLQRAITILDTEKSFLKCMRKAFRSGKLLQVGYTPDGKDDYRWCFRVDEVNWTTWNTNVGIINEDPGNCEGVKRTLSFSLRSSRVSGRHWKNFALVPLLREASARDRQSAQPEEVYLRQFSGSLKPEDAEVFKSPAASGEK
Outline: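 TRPV1-expressing cells loaded with Fluo-8 calcium dye; compounds added and calcium influx read kinetically for 3 min (agonist phase), then capsaicin at EC20 added and read 2 min more for enhancement. Fluorescence ex 480/em 520 nm.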

[5] = target: Thyrotropin receptor (Homo sapiens) (UniProt P16473); assay: qHTS Assay for Antagonists of the Thyroid Stimulating Hormone Receptor (AID 488980); details: TSHR-expressing cells, cAMP antagonist read-out; series mostly up to 57.5 µM
Sequence of Thyrotropin receptor (Homo sapiens) (P16473 whole entry, looked up): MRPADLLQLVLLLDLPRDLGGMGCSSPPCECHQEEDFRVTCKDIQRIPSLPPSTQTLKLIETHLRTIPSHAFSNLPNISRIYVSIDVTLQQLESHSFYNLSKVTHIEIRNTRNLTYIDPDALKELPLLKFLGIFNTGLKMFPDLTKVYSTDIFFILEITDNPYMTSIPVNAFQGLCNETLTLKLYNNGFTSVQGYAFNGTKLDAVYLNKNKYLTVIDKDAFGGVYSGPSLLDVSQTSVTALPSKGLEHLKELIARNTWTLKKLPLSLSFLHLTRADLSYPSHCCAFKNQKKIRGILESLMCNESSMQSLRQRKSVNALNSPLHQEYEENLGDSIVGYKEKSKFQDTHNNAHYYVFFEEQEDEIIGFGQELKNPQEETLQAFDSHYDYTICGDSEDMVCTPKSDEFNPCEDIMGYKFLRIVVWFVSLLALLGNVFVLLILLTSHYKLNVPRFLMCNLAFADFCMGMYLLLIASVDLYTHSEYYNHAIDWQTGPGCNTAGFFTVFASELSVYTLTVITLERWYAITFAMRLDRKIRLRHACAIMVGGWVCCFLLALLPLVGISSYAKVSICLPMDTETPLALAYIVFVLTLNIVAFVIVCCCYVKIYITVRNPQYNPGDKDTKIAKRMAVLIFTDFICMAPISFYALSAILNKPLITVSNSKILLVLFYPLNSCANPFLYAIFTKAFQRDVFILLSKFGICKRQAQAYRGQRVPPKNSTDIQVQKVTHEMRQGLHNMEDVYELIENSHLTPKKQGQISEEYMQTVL
Outline: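 Readout is cAMP by HTRF competition between cellular cAMP and cAMP-d2 for a cryptate-labelled antibody. Antagonism was assessed in TSHR-transfected HEK293 cells stimulated with 4 nM TSH (EC80, final) in the presence of RO 20-1724.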

[6] = target: D(1A) dopamine receptor (Homo sapiens) (UniProt P21728); assay: HTS Assay for Allosteric Agonists of the Human D1 Dopamine Receptor: Primary Screen for Agonists (AID 488981); details: Inducible HEK293 T-REx D1 cells, calcium-flux fluorescence, 180 s kinetic; series mostly up to 41.8 µM; also: potency is read from the fitted curve at half-maximal effect
Sequence of D(1A) dopamine receptor (Homo sapiens) (P21728 whole entry, looked up): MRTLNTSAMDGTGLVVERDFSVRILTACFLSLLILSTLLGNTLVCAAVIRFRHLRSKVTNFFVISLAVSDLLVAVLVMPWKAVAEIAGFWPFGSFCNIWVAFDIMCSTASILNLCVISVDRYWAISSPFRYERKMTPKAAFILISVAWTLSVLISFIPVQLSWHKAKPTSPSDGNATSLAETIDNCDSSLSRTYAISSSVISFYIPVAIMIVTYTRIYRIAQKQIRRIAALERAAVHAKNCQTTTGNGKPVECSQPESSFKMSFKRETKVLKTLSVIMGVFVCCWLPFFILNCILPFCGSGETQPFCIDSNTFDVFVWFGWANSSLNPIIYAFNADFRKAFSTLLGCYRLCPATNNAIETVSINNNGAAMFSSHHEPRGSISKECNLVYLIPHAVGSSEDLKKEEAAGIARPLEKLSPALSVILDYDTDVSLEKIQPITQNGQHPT
Outline: (§1)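 Tetracycline-induced HEK293 T-REx cells force-coupled to calcium signalling were incubated overnight at 30 C and dye-loaded at room temperature. Calcium flux over 180 s after compound addition flagged agonists; a further 180 s read after EC20 dopamine flagged potentiators.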

[7] = target: D(1A) dopamine receptor (Homo sapiens) (UniProt P21728); assay: HTS Assay for Allosteric Agonists of the Human D1 Dopamine Receptor: Primary Screen for Potentiators (AID 488982); details: HEK293 T-REx D1 inducible cells, calcium flux, kinetic fluorescence; series mostly up to 8.37 µM
Outline: as §1

[8] = target: D(1A) dopamine receptor (Homo sapiens) (UniProt P21728); assay: HTS Assay for Allosteric Agonists of the Human D1 Dopamine Receptor: Primary Screen for Antagonists (AID 488983); details: D1 receptor cell assay, antagonist mode, qHTS titration; series mostly up to 41.8 µM;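 also: calcium flux response to an EC80 dopamine challenge measured with no-wash dye; nearly all actives have a fitted effect of over 65% in size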; also: potency is read from the fitted curve at half-maximal effect
Outline: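 Tetracycline-induced HEK293 T-REx cells expressing force-coupled D1 were plated overnight at 30 C, dye-loaded for calcium, and read kinetically. Compounds were pinned in, then an EC80 dopamine challenge followed after 180 s to reveal antagonism.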

[9] = target: Flap endonuclease 1 (Homo sapiens) (UniProt P39748); assay: qHTS Validation Assay for the Inhibitors of Human Flap endonuclease 1 (FEN1) (AID 488816); details: FEN1 nuclease activity, fluorogenic DNA substrate; series mostly up to 57.1 µM
Sequence of Flap endonuclease 1 (Homo sapiens) (P39748 whole entry, looked up): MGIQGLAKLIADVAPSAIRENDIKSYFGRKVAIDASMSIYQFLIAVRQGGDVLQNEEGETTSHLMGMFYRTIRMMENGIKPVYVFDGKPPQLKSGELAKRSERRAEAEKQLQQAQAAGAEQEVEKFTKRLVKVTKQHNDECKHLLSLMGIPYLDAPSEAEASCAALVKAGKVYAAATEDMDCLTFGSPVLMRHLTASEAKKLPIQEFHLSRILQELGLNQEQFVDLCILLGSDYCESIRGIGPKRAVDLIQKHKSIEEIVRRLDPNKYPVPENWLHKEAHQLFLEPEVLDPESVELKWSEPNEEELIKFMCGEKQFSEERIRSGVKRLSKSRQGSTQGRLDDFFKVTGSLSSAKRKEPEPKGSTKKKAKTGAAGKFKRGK
Outline: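 FEN1, dispensed as a 10 nM reagent, was preincubated with pin-transferred compounds for 15 min at room temperature before substrate was added (50 nM final). Plates were read at 0 and 15 min, and a four-parameter Hill equation was fitted to the concentration-response data.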

| SMILES | Potency [1] | Potency [2] | outcome [3] | outcome [4] | outcome [5] | Potency [6] | Potency [7] | Potency [8] | Potency [9] |
| --- | --- | --- | --- | --- | --- | --- | --- | --- | --- |
| COc1cc2nc(N3CCN(C(=O)OCc4ccccc4)C(C(=O)NC(C)(C)C)C3)nc(N)c2cc1OC (configuration not stated) | inactive | inactive | inactive | inactive | inactive | inactive | inactive | inactive | – |
| Cc1ccc(C(=O)O[C@H](C(=O)O)[C@@H](OC(=O)c2ccc(C)cc2)C(=O)O)cc1 (tested in a mixture with another compound) | inactive | inactive | inactive | inactive | – | inactive | inactive | inactive | – |
| NC(=S)c1ccc[n+]([C@@H]2O[C@@H](COP(=O)([O-])OP(=O)(O)OC[C@H]3O[C@@H](n4cnc5c(N)ncnc54)[C@H](OP(=O)(O)O)[C@@H]3O)C(O)C2O)c1 (some centres not stated) | inactive | 89.1 µM (active) | inactive | – | – | inactive | inactive | inactive | – |
| CC1OC1P(=O)(O)O (configuration not stated) | – | – | inactive | – | – | inactive | inactive | – | inactive |
| CCCCCCCCCCCCCCCCCCNC(=O)OCC(COP(=O)([O-])OCC[n+]1ccsc1)OC (configuration not stated) | inactive | inactive | inactive | inactive | inactive | inactive | inactive | inactive | – |
| C[N+](C)(CCCCCC[N+](C)(C)CCCN1C(=O)c2cccc3cccc(c23)C1=O)CCCN1C(=O)c2cccc3cccc(c23)C1=O | inactive | inactive | inactive | inactive | inactive | inactive | inactive | inactive | – |
| O=C(O)CC1CC(c2ccccc2)=NO1 (configuration not stated) | inactive | inactive | inactive | – | – | inactive | inactive | inactive | – |
| Cc1cc2c(cc1Cl)N(C(=O)Nc1ccc(Oc3cccnc3C)nc1)CC2 | inactive | 44.7 µM (active) | inactive | – | – | inactive | inactive | – | – |
| N#C/C(=C\c1ccc(-c2cc(Cl)ccc2Cl)o1)C(=O)Nc1cccc2ncccc12 | inactive | inactive | inactive | – | – | inactive | inactive | inactive | – |
| O=C(CCCCCN1CCN(c2ccccc2-c2ccccc2)CC1)NC1CCCc2ccccc21 (configuration not stated) | – | – | inactive | – | – | inactive | inactive | 7.08 µM (active) | inactive |
| CN(C)c1ccc(/C=C2\C(=O)Nc3ccccc32)cc1 | 28.2 µM (active) and 10.6 µM (active) | 28.2 µM (active) | inactive | inactive | inactive | inactive | inactive | inactive | – |
| O=C1NC(O)=NC1(c1ccccc1)c1ccccc1 | inactive | inactive | inactive | inactive | inactive | inactive | inactive | – | – |
| CCNC(=O)[C@H]1O[C@@H](n2cnc3c(N)nc(NCCc4ccc(CCC(=O)O)cc4)nc32)[C@H](O)[C@@H]1O | inactive | inactive | inactive | – | – | inactive | inactive | inactive | – |
| O=c1[nH]c2cc([N+](=O)[O-])c([N+](=O)[O-])cc2[nH]c1=O | inactive | inactive | inactive | inactive | inactive | inactive | inactive | inactive | – |
| O=C1C(SCCO)=C(SCCO)C(=O)c2ccccc21 | inactive | 10 µM (active) | inactive | inactive | inactive | inactive | – | 11.2 µM (active) | – |
| O=C(O)/C=C/C(O)c1ccc(Cl)cc1 (configuration not stated) | inactive | inactive | inactive | inactive | inactive | inactive | – | inactive | – |
| CC12C(=O)OC(=O)C1(C)C1CCC2O1 (configuration not stated) | inactive | inactive | inactive | inactive | – | inactive | inactive | inactive | – |
| CCCCCCCCCCCCCCCC(=O)OC(CC(=O)O)C[N+](C)(C)C (configuration not stated) | inactive | inactive | inactive | – | inactive | 10 µM (active) | inactive | – | – |
| c1ccc(-c2ccccn2)nc1 | inactive | inactive | inactive | inactive | inactive | inactive | inactive | inactive | – |
| OCC1O[C@H](O)C(Cl)C(O)C1O (some centres not stated) | inactive | inactive | inactive | inactive | inactive | inactive | inactive | inactive | – |
| CC(COc1ccc(/C=C/c2ccccc2)cc1)[N+](C)(C)C (configuration not stated) | inactive | inactive | inactive | inactive | inactive | inactive | inactive | inactive | – |
| Cn1c(=O)c2[nH]c(-c3ccccc3)nc2n(C)c1=O | inactive | inactive | inactive | inactive | inactive | inactive | inactive | inactive | – |
| CC(C)Cc1ccc([C@H](C)C(=O)O)cc1 | inactive | inactive | inactive | – | inactive | inactive | inactive | inactive | – |
| NC(=O)C(=O)O | inactive | inactive | inactive | inactive | inactive | inactive | inactive | – | – |
| CSc1ccccc1N1CCN(CCCCCC(=O)NC2CCCc3ccccc32)CC1 (configuration not stated) | inactive | 50.1 µM (active) | inactive | – | – | inactive | inactive | 2 µM (active) | – |
| NC(=S)NCCC[C@H](N)C(=O)O | inactive | 10 µM (active) | inactive | – | – | inactive | inactive | inactive | – |
| COc1cc2c(CCNC(C)=O)c[nH]c2cc1Cl | inactive | inactive | inactive | inactive | inactive | inactive | inactive | inactive | – |
| O=C(O)c1cc(=O)c2c(Cl)cc(Cl)cc2[nH]1 | inactive | inactive | inactive | inactive | inactive | inactive | inactive | inactive | – |
| CN(C)c1nc2c(Br)c(Br)c(Br)c(Br)c2[nH]1 | inactive | inactive | inactive | inactive | inactive | inactive | inactive | inactive | – |
| NCC1OC(O[C@H]2[C@H](O)[C@@H](OC3C(O)C(N)CC(N)C3OC3OC(CO)C(O)C(O)C3N)O[C@@H]2CO)C(N)C(O)C1O (some centres not stated) | inactive | inactive | inactive | – | – | inactive | inactive | inactive | – |
